Out of some 69,000 compounds screened, about 8,600 (12%) showed an effect of 50% or more. Many of the other results were omitted from the sample, so strong results are more common in it than they were.
These molecules were tested on Plasmodium berghei (assay: Screen against P. berghei liver stage (PbLuc), transformed with Luciferase, at 10uM). Conditions: tested at 10 uM.
Format: functional, HepG2

| SMILES | INHIBITION [%] |
| --- | --- |
| COCc1cccc(C(=O)N2C[C@@H]3CC[C@H]2CN(Cc2cscn2)C3)n1 | -38.6 |
| Cc1cc2c(cc1Cl)C=CC1(CCN(CC(=O)N3CCOCC3)CC1)O2 | 15.1 |
| CC(=O)c1ccc(N2CCCC(CO)(CCOc3ccccc3)C2)nc1 (stereo not given) | 70.1 |
| Cc1ccc(-c2nc(C(=O)N3CCOCC3)cs2)c(C)c1 | -3.85 |
| Cc1ccc(CN(C)C(=O)CN2CCCC2c2cnn(C)c2)cc1 (stereo not given) | -1.79 |
| CS(=O)(=O)N1CCC(Oc2ccc(C(=O)N3CCSCC3)cc2Cl)CC1 | 63.3 |
| COc1cc(-n2ccnc2-c2ccc(C(=O)O)s2)ccc1NC(C)=O | 17.5 |
| O=C(CCC(=O)N1CCC(Oc2ncccc2Br)CC1)c1ccccc1 | 45 |
| Cc1c(CN2CCc3[nH]cnc3C2C2CC2)[nH]c2ccc(F)cc12 (stereo not given) | 65.7 |
| COCCN1C(=O)[C@]2(CC[C@@H]3CN(C(=O)NCC(C)C)C[C@@H]32)N=C1C | 18.1 |
| O=C(CN1CCOCC1)N1CCC(c2cc(N3CCCC3)ncn2)CC1 | -85.6 |
| CCOC1CCN(C(=O)Nc2ccc(=O)n(C)c2)CC1 | 33 |
| COc1ccc(-n2cc3[nH]c(=O)n(C(C)C)n3c2=O)cc1 | -12.5 |
| Cc1ccc(C(=O)N2CCCC2c2nnc3n2CCCCC3)o1 (stereo not given) | 8.47 |
| CNc1cc(CNC(=O)c2ccccc2OC)nc(-c2ccncc2)n1 | 23.4 |
| Cc1cc(N2CCOCC2)nc(N(C)CCO)c1C#N | 12.3 |
| CN1CCN(C(=O)c2cnc3c(cnn3C3CCCC3)c2)CC1 | 24.8 |
| CN(C)CC(=O)N1CCc2cccc(S(=O)(=O)N3CCOCC3)c2C1 | 21.2 |
| Cc1nc(CN2C(=O)CC[C@H]3[C@@H]2CCN3C(=O)c2ccsc2)cs1 | 4.55 |
| O=C(CN1CCCC1)N1CCCC(c2cc(=O)n3c(n2)CCCCC3)C1 (stereo not given) | 14.7 |
| COCCn1cnc2ccc(NC(=O)c3ccc(OC)cc3)cc2c1=O | -13.6 |
| O=C(C1CC1)N1CC[C@H]2[C@@H]1CCC(=O)N2c1ccccc1 | 12.1 |
| Cc1nc(C)c(C(=O)N2CCc3c(C)cccc32)o1 | 5.91 |
| CO[C@@H]1CN(c2ccccc2)S(=O)(=O)[C@@]12CCN(CC1CC1)C2 | 22.2 |
| CC(C)CS(=O)(=O)N1C[C@@H]2C[C@H](C(=O)N3CCCC3)[C@H](C1)O2 | 32.5 |
| CCN1C(=O)CCC12CCC(NC(=O)c1cc(C)on1)CC2 (stereo not given) | -45.5 |
| COc1cccc(CN(C)C(=O)CCC(=O)c2ccc(Cl)cc2)c1OC | 40.1 |
| CC(CNC(=O)c1cnc[nH]1)Oc1ccc(Cl)cc1 (stereo not given) | 20.9 |

| SMILES | INHIBITION [%] |
| --- | --- |
| CCOC(=O)CC1CCCCN1C(=O)c1cccc2ccnn12 (stereo not given) | -22.1 |
| Cn1c(=O)oc2ccc(NC(=O)N3CCc4ccccc4C3)cc21 | -3.43 |
| COc1ccc(C(=O)N2CCOCC(CO)C2)cc1N1CCOCC1 (stereo not given) | 49.9 |
| CN(C)C(=O)CCS(=O)(=O)Cc1coc(-c2ccc(F)cc2)n1 | -23.4 |
| Cc1n[nH]c(C)c1-c1cnc(CC2CCN(C(C)C)CC2)cn1 | 23.2 |
| c1ccc2sc(N3CCCN(c4ncnc5c4CCNC5)CC3)nc2c1 | 74.5 |
| COCCc1noc(CN2CCOC(Cn3cc(C)cn3)C2)n1 (stereo not given) | -90.9 |
| CSCC[C@@H](CO)Nc1ccc(-c2nc(-c3ccccc3F)no2)cn1 | 76.8 |
| O=C(NC1CC1)c1ccnc(N2CCOC(c3ccc(Cl)c(Cl)c3)C2)c1 (stereo not given) | 86.6 |
| CS(=O)(=O)Cc1ccc(C(=O)Nc2ccc3c(c2)C(=O)NC3)cc1 | 37.9 |
| CN1CCN(c2ccc(Cl)cc2NC(=O)c2ccco2)CC1 | 35.1 |
| CC(C)N(C)S(=O)(=O)c1ccc2c(c1)CCN(C(=O)c1cccnn1)C2 | 23.2 |
| Cc1nc2n(n1)CC(NCC(=O)Nc1cc(C)on1)CC2 (stereo not given) | 7.08 |
| COCCN(C)[C@@H]1c2ccccc2C2(CCNCC2)[C@H]1O | 15.12 |
| CC(=O)Nc1nc(C(=O)N2CCCC2c2ccc(Br)cc2)cs1 (stereo not given) | 26.4 |
| CCC(C)(CC(=O)OC)NCc1cc(C)on1 (stereo not given) | 56.6 |
| CN(Cc1ccccc1F)Cc1cc2c(cc1Br)OCCO2 | 76.2 |
| Cn1cc(C(=O)N2CC[C@@H]3[C@@H]2CCN3Cc2cccnc2)cn1 | 10.8 |
| COCCN1CCCC1(C)c1nc(C)cc(N)n1 (stereo not given) | -3.94 |
| Cc1cnn(CCC(=O)N2CCN(c3nccs3)CC2)c1 | 23.5 |
| CC(CNC(=O)CCn1cncn1)N1CCc2ccccc21 (stereo not given) | -7.7 |
| CNc1ncc(CN(C)Cc2cc(O)c3cc(F)ccc3n2)cn1 | 40.9 |
| COc1ccc(CC(C)(O)CNC(=O)Cc2ccc(F)cc2)cc1 (stereo not given) | 77.6 |
| O=C(CSc1ccccc1F)NS(=O)(=O)c1ccc2c(c1)OCCO2 | 40.9 |
| Cc1ccc(SC2CCCC2)c(C(=O)NCCO)c1 | 90.7 |
| CCN(CC)c1ncccc1CNCc1ccc(Cl)s1 | 49.4 |
| Cc1ccoc1C1=NNC(=CN2CCn3c(nnc3C(C)C)C2)O1 | 15.3 |

Source: ChEMBL document CHEMBL4513216, “Probing the Open Global Health Chemical Diversity Library for Multistage-Active Starting Points for Next-Generation Antimalarials” (ACS Infect Dis, 2020)
